{"source": "PubChem BioAssay (Tox21)", "note": "Values joined by “and” are separate entries in the source; they are usually repeats but may differ in a detail not shown here. Equal entries are not always repeated. Results filed as inconclusive are left out. A call without a number means that no potency is given here. A structure can be active in one record and inactive in another. Active and inactive are the calls of the source. Calls come from the whole dose curve; as a rule, active = well fitted activation curve with a large enough effect in the signal ratio in the repeat runs (not every such curve was filed as active); inconclusive = weak or mixed curves, or effect the other way; inactive = flat fitted curve, though single readings scatter; the % refers to the signal ratio. Potency is the fitted concentration of half-maximal effect.", "data": [{"molecular_target": "Estrogen receptor beta (Homo sapiens) (UniProt Q92731)", "sequence (Q92731 whole entry, looked up)": "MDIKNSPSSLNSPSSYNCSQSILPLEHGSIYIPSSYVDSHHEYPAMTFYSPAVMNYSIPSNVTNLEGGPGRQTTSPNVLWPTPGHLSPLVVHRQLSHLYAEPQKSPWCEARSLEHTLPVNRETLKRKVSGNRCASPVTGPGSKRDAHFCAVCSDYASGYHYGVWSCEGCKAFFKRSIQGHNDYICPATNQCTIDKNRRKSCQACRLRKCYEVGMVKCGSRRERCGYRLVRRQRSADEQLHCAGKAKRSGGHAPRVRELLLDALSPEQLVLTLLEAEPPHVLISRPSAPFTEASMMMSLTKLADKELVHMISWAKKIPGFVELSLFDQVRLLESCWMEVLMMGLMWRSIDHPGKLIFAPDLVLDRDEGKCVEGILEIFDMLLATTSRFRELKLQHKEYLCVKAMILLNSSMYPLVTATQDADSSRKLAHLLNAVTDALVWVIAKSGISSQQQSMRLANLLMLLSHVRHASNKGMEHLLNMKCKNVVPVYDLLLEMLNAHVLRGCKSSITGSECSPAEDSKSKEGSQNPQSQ", "assay": "qHTS assay to identify small molecule agonists of the estrogen receptor beta (ER-beta) signaling pathway (AID 1259377)", "conditions": "ER-beta-UAS-bla HEK293T, beta-lactamase FRET ratio, 16 h; series mostly up to 92.4 µM; activation: at the top concentration", "description": "U.S. Tox21 Program National Center for Advancing Translational Sciences [NCATS] NIH Chemical Genomics Center [NCGC] U.S. Environmental Protection Agency [EPA] National Institutes of Environmental Health Sciences [NIEHS] National Toxicology Program [NTP] U.S. Food and Drug Administration [FDA] Tox21 Assay Overview: Estrogen receptor (ER), a nuclear hormone receptor, plays an important role in development, metabolic homeostasis and reproduction. Two subtypes of ER, ER-alpha and ER-beta, have similar expression patterns with some uniqueness in both types. Endocrine disrupting chemicals (EDCs) and their interactions with steroid hormone receptors like ER causes disruption of normal endocrine function. To identify the compounds that activate ER signaling, an ER beta-UAS-bla GripTite cell line (Life technologies, Madison, WI, USA) containing a beta-lactamase reporter gene under the control of an Upstream Activator Sequence (UAS) was used to screen Tox21 10K compound library.\nTox21 Assay Protocol Summary: ER-beta-UAS-bla HEK293T cells were dispensed at 2,000 cells/5 uL of assay medium containing 2% charcoal stripped FBS per well into black wall/clear-bottom 1536-well plates using a Multidrop Combi (ThermoFisher Scientific, Waltham, MA) dispenser. After the assay plates were incubated at a 37C and 5% CO2 for 6 hr, 23 nL of compounds dissolved in DMSO, positive controls or DMSO only was transferred to the assay plate by a Pintool station (Kalypsys, San Diego, CA). The plates were incubated at 37C and 5% CO2 for 16 hr. Then 1 uL of LiveBLAzerTM B/G FRET substrate was added using a BioRAPTR FRD (Flying Reagent Dispenser, Aurora Discovery, San Diego, CA). After the plates were incubated at room temperature for 2 hours, fluorescence intensity was measured by an Envision plate reader (PerkinElmer, Shelton, CT).", "values": [{"smiles": "COP(=S)(OC)Oc1cc(Cl)c(Cl)cc1Cl", "Potency": "inactive"}, {"smiles": "CC(C)N(C(=O)SCC(Cl)=C(Cl)Cl)C(C)C", "Potency": "inactive"}, {"smiles": "CC1(C)C(C=C(Cl)Cl)C1C(=O)OC(C#N)c1cccc(Oc2ccccc2)c1", "note": "(stereo not given)", "Potency": "inactive"}, {"smiles": "N[C@@H](Cc1ccc(N(CCCl)CCCl)cc1)C(=O)O", "activation": "-0.644% [at 42.5 µM] (inactive)"}, {"smiles": "CCCCCCCCOC(=O)c1ccccc1C(=O)OCCCCCCCC", "Potency": "inactive"}, {"smiles": "CCC(C)(c1ccc(O)cc1)c1ccc(O)cc1", "activation": "-0.14% (inactive)"}, {"smiles": "COC(=O)c1sccc1S(=O)(=O)NC(=O)Nc1nc(C)nc(OC)n1", "Potency": "inactive"}, {"smiles": "CCCCN(CCCC)N=O", "Potency": "inactive"}, {"smiles": "Nc1ccc(Cl)c(Cl)c1", "Potency": "inactive"}, {"smiles": "Cc1cc(C)cc(C)c1", "activation": "1.46% (inactive)"}, {"smiles": "CN(C)C(=O)Nc1ccc(Cl)cc1", "Potency": "inactive"}, {"smiles": "CNC(=O)N(C)c1nnc(C(C)(C)C)s1", "Potency": "inactive"}, {"smiles": "O=c1oc2ccccc2c(O)c1C(CC(O)c1ccc(-c2ccc(Br)cc2)cc1)c1ccccc1", "note": "(stereo not given)", "Potency": "inactive"}, {"smiles": "Cc1cc(Cl)ccc1OCCCC(=O)O", "activation": "-2.01% (inactive)"}, {"smiles": "O=C(O)C(F)(F)C(F)(F)C(F)(F)C(F)(F)C(F)(F)C(F)(F)C(F)(F)F", "activation": "-3.25% (inactive)"}, {"smiles": "Nc1ccncc1", "activation": "3.21% [at 42.5 µM] (inactive)"}, {"smiles": "CCCCOCCOP(=O)(OCCOCCCC)OCCOCCCC", "Potency": "inactive"}, {"smiles": "O=[N+]([O-])c1c(Cl)c(Cl)c(Cl)c(Cl)c1Cl", "Potency": "inactive"}, {"smiles": "Nc1c(Cl)cc([N+](=O)[O-])cc1Cl", "activation": "-1.19% (inactive)"}, {"smiles": "c1ccc(P(c2ccccc2)c2ccccc2)cc1", "Potency": "inactive"}, {"smiles": "COP(=S)(OC)Oc1ccc([N+](=O)[O-])cc1", "activation": "-7.73% (inactive)"}, {"smiles": "CC(C)C(=O)OCC(C)(C)C(OC(=O)C(C)C)C(C)C", "note": "(stereo not given)", "Potency": "inactive and 27.3 µM (active)"}, {"smiles": "CC(C)NC(C)C", "Potency": "inactive"}, {"smiles": "CCOC(=S)S", "activation": "-0.874% (inactive)"}, {"smiles": "CCOP(=S)(OCC)O/N=C(\\C#N)c1ccccc1", "Potency": "inactive"}, {"smiles": "C=CCN(CC=C)C(=O)C(Cl)Cl", "Potency": "inactive"}, {"smiles": "CCCCN(CC)c1c([N+](=O)[O-])cc(C(F)(F)F)cc1[N+](=O)[O-]", "Potency": "inactive"}, {"smiles": "CC(C)Oc1cc(-n2nc(C(C)(C)C)oc2=O)c(Cl)cc1Cl", "Potency": "inactive"}, {"smiles": "N#CC(Br)Br", "activation": "-0.314% (inactive)"}, {"smiles": "CCN(N=O)C(N)=O", "Potency": "inactive"}, {"smiles": "O=C(NC(=O)c1c(F)cccc1F)Nc1ccc(Cl)cc1", "Potency": "inactive"}, {"smiles": "CCC(C)c1ccc(O)cc1", "note": "(stereo not given)", "Potency": "inactive"}, {"smiles": "CCOC(=O)C(C)OC(=O)c1cc(Oc2ccc(C(F)(F)F)cc2Cl)ccc1[N+](=O)[O-]", "note": "(stereo not given)", "Potency": "inactive"}, {"smiles": "CCCCCCCCCCCOC(=O)c1ccccc1C(=O)OCCCCCCCCCCC", "Potency": "inactive"}, {"smiles": "Nc1cccnc1", "Potency": "inactive"}, {"smiles": "NC(=S)Nc1ccccc1", "activation": "6.67% (inactive)"}, {"smiles": "C=CC(=O)OCCO", "Potency": "inactive"}, {"smiles": "NNC(=S)NN", "Potency": "inactive"}, {"smiles": "C#CCOS(=O)OC1CCCCC1Oc1ccc(C(C)(C)C)cc1", "note": "(stereo not given)", "Potency": "inactive"}, {"smiles": "Brc1ccc(Oc2cc(Br)c(Br)cc2Br)c(Br)c1", "Potency": "inactive"}]}]}
